Laboratory results taken from PubChem BioAssay (NCI).
Compounds without any hit were thinned out: in the full panel of roughly 83,000, 20% have a hit.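 Plates (96-well) were seeded with cells, treated with compound at one concentration, and incubated for 48 hours before percent growth was determined.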 Calls of active or inactive are those of the source. How the source made its calls: active means growth percent below 10; inactive means the rest.

Assays:
Assay in all cases: NCI-60 one-dose screen, 48 h (100 = growth as untreated, 0 = no growth, -100 = all killed)
Conditions in all cases: 10 µM unless noted
[1] = tested on: MOLT-4 leukemia
[2] = tested on: SR leukemia
[3] = tested on: RPMI-8226 leukemia
[4] = tested on: OVCAR-8 ovarian
[5] = tested on: OVCAR-5 ovarian
[6] = tested on: SK-OV-3 ovarian
[7] = tested on: IGROV1 ovarian
[8] = tested on: HS 578T breast
[9] = tested on: NCI/ADR-RES ovarian
[10] = tested on: T-47D breast
[11] = tested on: BT-549 breast
[12] = tested on: MDA-MB-435 melanoma
[13] = tested on: MCF7 breast
[14] = tested on: HCT-116 colon
[15] = tested on: HCC-2998 colon
[16] = tested on: KM12 colon
[17] = tested on: SW-620 colon
[18] = tested on: OVCAR-4 ovarian
[19] = tested on: OVCAR-3 ovarian

Measured: growth

C[C@]12CC[C@H]3[C@@H](C[C@@H]4SC(Nc5cccc(F)c5)=N[C@@]45CC(=O)CC[C@]35C)[C@@H]1CCC2=O
inactive: [4] 39.6% | [5] 65.5% | [7] 60% | [8] 35.4% | [9] 55.4% | [12] 35.9% | [15] 75.5% | [16] 38.7%
active: [1] -3.78% | [2] -11.9% | [3] -22.3% | [6] -18.4% | [10] -0.755% | [11] -8.61% | [13] 4.46% | [14] -68.8%

Cc1nc2ccccc2c(=O)n1-c1ccccc1F
inactive: [1] 96.9% | [2] 108% | [3] 102% | [4] 93.2% | [5] 102% | [6] 97.4% | [7] 111% | [8] 100% | [9] 112% | [10] 79.1% | [11] 105% | [12] 102% | [17] 105% | [13] 93.9% | [14] 98.7% | [15] 108% | [16] 105%

Cc1cc(Br)c([N+](=O)[O-])cc1[N+](=O)[O-]
inactive: [1] 71.1% | [2] 40.4% | [3] 120% | [4] 94.9% | [18] 113% | [6] 104% | [7] 110% | [19] 103% | [8] 105% | [9] 94.4% | [10] 85.7% | [11] 106% | [12] 96.3% | [17] 23% | [13] 91% | [14] 20.5% | [15] 111% | [16] 91.8%

N#CCC(=O)c1ccccc1
inactive: [1] 95.2% | [2] 107% | [3] 108% | [4] 96.5% | [18] 109% | [6] 105% | [7] 104% | [19] 102% | [8] 107% | [9] 104% | [10] 99.4% | [11] 116% | [12] 101% | [17] 97.6% | [13] 92.6% | [14] 107% | [15] 71.2% | [16] 90.8%

CC(=O)Nc1nc2c(s1)C1=CC[C@H]3[C@@H]4CC[C@H](OC(C)=O)[C@@]4(C)CC[C@@H]3[C@@]1(C)CC2
active: [12] 4.51%
inactive: [1] 82.9% | [2] 21.5% | [3] 30.8% | [4] 70.8% | [18] 69.4% | [6] 68.4% | [7] 62.5% | [19] 20.1% | [8] 39% | [9] 43.4% | [10] 74.3% | [11] 39.2% | [17] 43.3% | [13] 44.1% | [14] 39.8% | [16] 50.8%

CO[C@H]1[C@H](O[C@@H]2C[C@@H]3C/C=C/C(=O)O[C@@H](CO)C[C@H](O)[C@@H]4C[C@H](C)[C@H](C/C=C\C=C\[C@H](C)C[C@H](C2)O3)O4)O[C@@H](C)[C@H](O)[C@H]1O
inactive: [1] 43.8% | [2] 85.2% | [3] 28.1% | [4] 42.6% | [5] 71.2% | [6] 54% | [7] 71% | [8] 95.1% | [9] 55.8% | [10] 20.8% | [11] 53.9% | [12] 64.3% | [17] 76.6% | [13] 29.1% | [14] 57% | [16] 68.1%

N#CCN(CC#N)[N+](=O)[O-]
inactive: [1] 114% | [2] 100% | [3] 97.2% | [4] 109% | [18] 111% | [6] 104% | [7] 121% | [19] 108% | [8] 89.5% | [9] 110% | [10] 92.2% | [12] 108% | [17] 101% | [13] 93.3% | [14] 96.8% | [15] 115% | [16] 112%

Cc1cc(N)ccc1N
inactive: [1] 107% | [2] 110% | [3] 77% | [4] 96.1% | [5] 96% | [6] 99.9% | [7] 108% | [19] 102% | [8] 104% | [9] 105% | [11] 90.4% | [12] 116% | [13] 92.2% | [14] 91.8% | [15] 93.2% | [16] 104%

O=C(NC(Cl)=C(Cl)Cl)P(=O)(c1ccccc1)c1ccccc1
inactive: [1] 87.1% | [2] 88.3% | [3] 101% | [4] 126% | [18] 101% | [6] 107% | [7] 95% | [8] 113% | [9] 107% | [10] 105% | [11] 109% | [12] 92% | [17] 112% | [13] 97.3% | [14] 106% | [15] 114% | [16] 106%

COc1ccc2c(c1)C1(C)CCN(C)CC(C1)C2O (centres undefined)
inactive: [1] 94.1% | [2] 94.2% | [3] 98.7% | [4] 101% | [18] 103% | [6] 107% | [7] 86.9% | [19] 109% | [8] 116% | [10] 95.2% | [11] 98.2% | [12] 105% | [17] 101% | [13] 96% | [14] 97.8% | [15] 89.9% | [16] 102%

O=P1(N(CCCl)CCCl)NCCCO1 (centres undefined)
inactive: [1] 96.8% | [2] 99% | [3] 103% | [4] 102% | [18] 111% | [6] 111% | [7] 114% | [19] 121% | [8] 115% | [9] 108% | [10] 113% | [11] 106% | [12] 107% | [17] 102% | [13] 96.8% | [14] 104% | [15] 100% | [16] 111%

N[C@@H](CCC(=O)CCl)C(=O)O
inactive: [1] 99.9% [20 µM] | [2] 71.3% [20 µM] | [3] 111% [20 µM] | [4] 108% [20 µM] | [18] 112% [20 µM] | [6] 108% [20 µM] | [7] 99.5% [20 µM] | [19] 110% [20 µM] | [8] 109% [20 µM] | [9] 104% [20 µM] | [10] 93% [20 µM] | [11] 108% [20 µM] | [12] 103% [20 µM] | [13] 87.9% [20 µM] | [14] 104% [20 µM] | [15] 111% [20 µM] | [16] 100% [20 µM]

N#Cc1ccc(Cl)cc1
inactive: [1] 92.5% | [2] 87% | [3] 106% | [4] 109% | [18] 115% | [6] 109% | [7] 104% | [19] 114% | [9] 113% | [10] 104% | [12] 117% | [17] 103% | [13] 103% | [14] 114% | [15] 123% | [16] 115%

N#CCc1ccc(CC#N)cc1
inactive: [1] 99.9% | [2] 97.9% | [3] 98.8% | [4] 104% | [18] 119% | [6] 98.5% | [7] 109% | [19] 110% | [8] 96.6% | [9] 110% | [10] 87.5% | [11] 95.9% | [12] 102% | [17] 96.7% | [13] 91.4% | [14] 98.6% | [15] 108% | [16] 102%

O=C=Nc1ccc(Br)cc1
inactive: [1] 111% | [2] 98.5% | [3] 98.9% | [4] 107% | [18] 98.5% | [6] 99.1% | [7] 112% | [8] 106% | [9] 107% | [10] 92.2% | [11] 98.3% | [12] 108% | [17] 103% | [13] 97.8% | [14] 94.3% | [15] 100% | [16] 105%

C[N+]1(CC#CC[N+]2(C)CCCC2)CCCC1
inactive: [1] 103% | [2] 96.7% | [3] 109% | [4] 111% | [18] 105% | [6] 98.3% | [7] 105% | [8] 107% | [9] 102% | [10] 108% | [11] 101% | [12] 104% | [17] 107% | [13] 95.5% | [14] 98.4% | [15] 110% | [16] 102%

C/C(=C(\c1ccc(OCCN2CCOCC2)cc1)c1ccc(OC(=O)Cc2ccccc2)cc1)c1ccc(Cl)cc1
inactive: [1] 56.3% | [2] 114% | [3] 57.6% | [4] 97.7% | [5] 95.2% | [6] 110% | [7] 106% | [19] 95.8% | [8] 104% | [9] 95.8% | [10] 78% | [11] 91.1% | [12] 91.4% | [13] 83.5% | [14] 75.7% | [15] 88.4% | [16] 99.3%
